In all, about 13,000 compounds went through this assay and about 3,200 (25%) showed an effect of 50% or more. The list shows a part of the results.
System: P. falciparum stage V gametocytes
Set-up: BacTiter-Glo ATP luminescence viability of purified stage V gametocytes in 384-well plates, per cent inhibition versus DMSO
Details: 48 h, 5 µM; inhibitor

SMILES | % Inhibition [%]
C[C@H](Cc1ccc(C[C@@H](C)NCC(O)c2cc(Cl)c(N)c(Cl)c2)cc1)NCC(O)c1cc(Cl)c(N)c(Cl)c1 (stereo partly shown) [TCMDC-131548] | 39.43
CC[C@H](C)CNC(=O)c1cncc(-c2ccc(CNCCCc3ccccc3)cc2)c1 [TCMDC-134246] | -1.463
Cc1cc(N(C)C)nc(Nc2ccc(NC(=O)c3ccccc3C)cc2)n1 [TCMDC-124729] | -17.39
O=C(Nc1ccnc(-c2cccnc2)n1)c1cc(C(F)(F)F)cc(C(F)(F)F)c1 [TCMDC-124516] | 40.18
CCCCCCN1CCC(NCc2ccc(OCCN3CCCC3)cc2)CC1 [TCMDC-141663] | 42.97
Fc1ccc2[nH]cc(CCNCc3ccc(-c4cccc(-c5nc6ccccc6[nH]5)c4)cc3)c2c1.O=C(O)C(F)(F)F [TCMDC-132573] | 88.58
Cc1cccc(C(O)CNc2ccnc(Nc3cccc(-c4csc(C)n4)c3)n2)c1 (stereo not shown) [TCMDC-136568] | -28.27
CCNc1cc(C(=O)N[C@@H](Cc2ccccc2)[C@H](O)CN[C@@H](C)c2ccccc2)cc(N2CCCC2=O)c1 [TCMDC-138823] | 8.317
COc1ccc(C(C(=O)NC2CCN(C[C@H](O)c3ccnc4ccc(OC)cc34)CC2)N2CCN(c3ccc([N+](=O)[O-])cc3)CC2)cc1 (stereo partly shown) [TCMDC-140992] | -4.461
CCCCNCc1ccc(-c2nc(CN(C(=O)Nc3cc([N+](=O)[O-])ccc3F)C3Cc4ccccc4C3)cs2)cc1 [TCMDC-141640] | 54.3
COc1ccc(-c2nc3c(NCc4ccccc4)nccc3[nH]2)c(OC)c1 [TCMDC-137551] | -15.03
O=C(NC1CCN(Cc2ccccc2)C1)c1ccc(Nc2ccc(Br)cc2)nc1 (stereo not drawn) [TCMDC-133798] | -17.8
CCN(CC)S(=O)(=O)c1ccc(C(C)NC(=O)c2ccccc2COc2ccccc2)cc1 (stereo not shown) [TCMDC-125332] | 39.64
CCCCCCc1ncc(-c2cc3cc(O)c(-c4ccccc4)cc3oc2=O)s1 [TCMDC-124096] | -4.644
COc1ccc2c(=O)ccn(CCN3CCC(NCc4ccc5c(n4)NC(=O)CS5)CC3)c2c1 [TCMDC-141809] | -63.52
NS(=O)(=O)c1cccc(Nc2nccc(-c3c(-c4cccc(NC(=O)c5c(F)cccc5F)c4)nn4ccccc34)n2)c1 [TCMDC-135780] | -65.73
O=C(/C=C/c1ccc(Cl)c(Cl)c1)NCCCCCN1CCC(CCNC(=O)/C=C/c2cc(C(F)(F)F)ccc2F)CC1 [TCMDC-140005] | -14.45
COc1cc2ncnc(Nc3ccc4nc(Cc5ccccc5)[nH]c4c3)c2cc1OC [TCMDC-137180] | -12.69
Cc1c(S(=O)(=O)Nc2cccc(CCN3CCCCC3CCN3CCCC3)c2)sc2ccc(Cl)cc12 (stereo not shown) [TCMDC-134097] | 7.809
Oc1c(CN2CCCC(C(F)(F)F)C2)cc(Cl)c2ccccc12 (stereo not shown) [TCMDC-124857] | 96.48
Cc1ncc([N+](=O)[O-])n1CCOC(=O)NC(Nc1ccc(Br)cc1)C(Cl)(Cl)Cl (stereo not shown) [TCMDC-124219] | 76.02
CC(C)(C)c1nn(-c2ccc(Cl)cc2)c2[nH]c(=O)c(CNCc3ccc4c(c3)OCO4)cc12 [TCMDC-136662] | 74.56

SMILES | % Inhibition [%]
N#CCCn1nc(-c2ccc(Cl)cc2)c2c(c1=O)CCCC2 [TCMDC-123668] | -3.378
CN1CCCc2ccc(NC(=O)Nc3ccc(Cl)c(Cl)c3)cc2C1 [TCMDC-133732] | -5.496
Cn1cncc1CCN(Cc1ccc(-c2ccc(C(F)(F)F)cc2)cc1)C(=O)Cn1c(SCc2cccc(F)c2F)cc(=O)c2ccccc21 [TCMDC-141451] | 112.4
COc1ccc2nccc(N3CCC(SCCNCc4cc5c(cn4)OCCO5)C3)c2n1 (stereo not drawn) [TCMDC-134286] | 24.01
CN(C)C(C)(C)CN(Cc1ccc(-c2ccc(C(F)(F)F)cc2)cc1)C(=O)Cn1c(CCc2cccc(F)c2F)nc(=O)c2ccccc21 [TCMDC-141050] | 88.12
O=[N+]([O-])c1ccccc1/C=N/Nc1ccnc2cc(Cl)ccc12 [TCMDC-123965] | -67.83
Cc1ccc(NC(=O)NC2CCN(CCCCCNC(=O)/C=C/c3ccc(Cl)c(Cl)c3)CC2)cc1 [TCMDC-135703] | -0.844
CCOC(=O)c1cc2c(CCN3C(=O)c4ccccc4C3=O)cn(C)c2cc1-c1ccncc1 [TCMDC-138099] | 108.6
CC(C)COc1ccc(Cl)cc1Cc1ccc(-c2nc3ccc(Cl)cc3[nH]2)o1 [TCMDC-136546] | -3.56
CCCc1ccc(Nc2nc(C)cc(N(CC)CCCN3CCCCC3)n2)cc1 [TCMDC-132453] | 39.01
CCCNC(=O)c1cncc(-c2cccc(CNC3Cc4ccccc4C3)c2)c1 [TCMDC-134220] | -28.4
COc1cc(C2=NN(S(=O)(=O)c3c(Cl)cc(Cl)cc3Cl)CCCC2)ccc1Cl [TCMDC-136212] | -48.52
O=C(NCCCCN1CCC(O)(c2ccc3c(c2)OCO3)CC1)c1ccc(NC(=O)c2ccc(Cl)cc2)cc1 [TCMDC-138356] | -1.021
CCCN(CCC)C(=O)c1cc(C(=O)N[C@@H](Cc2ccccc2)[C@H](O)CNCc2cccc(OC)c2)cc(N2CCCCS2(=O)=O)c1 [TCMDC-138893] | -16.98
COc1cc(Cc2cnc(N)nc2N)cc(OC)c1OCCCCCN1C(=O)c2ccccc2C1=O [TCMDC-138036] | 16.13
COc1ccc(CCN(C)CCCCc2ccc(NC(=O)c3cccc4c(=O)c5cc(F)ccc5sc34)cc2)cc1OC [TCMDC-131961] | 94.02
CN1CCC(Oc2ccc(CN3CC[C@H](NC(=O)c4ccc(F)c(F)c4)C3)c3ccccc23)C1 (stereo partly drawn) [TCMDC-135278] | 72.64
CC(C)c1ccc(NC(=O)N2CCc3ccc(OCCN(C(C)C)C(C)C)cc32)c(Br)c1 [TCMDC-140252] | 63.96
Cc1ccc2c(NN=Cc3cccc(Cl)c3)cc(C)nc2c1 [TCMDC-142064] | 91.21
CCCCCCCN1CC[C@@H](CCCc2ccnc3ccc(OC)cc23)[C@@H](CCN)C1 [TCMDC-139278] | 113.6
O=C(N[C@@H](Cc1ccccc1)CN1CCC(Oc2ccc(F)cc2)CC1)c1ccc(OCCCN2CCCCC2)cc1 [TCMDC-135416] | 28.27
Oc1ccc(CNCC2CCN(CC3CCCCC3)CC2)cc1 [TCMDC-141676] | -27.61

SMILES | % Inhibition [%]
CC1(C)C(N(O)C(=O)Nc2ccc(Cl)c(Cl)c2)N(c2ccc(Cl)c(Cl)c2)C(=O)N1CCc1ccccc1 (stereo not shown) [TCMDC-125555] | -2.423
COc1ccc(Nc2nccc(-c3ccc4c(-c5ccsc5)cnc(N)c4c3)n2)cc1 [TCMDC-135552] | 9.815
O=C(CCc1cnc[nH]1)Nc1ccc(-c2ccc(-c3nc4ccc(F)cc4[nH]3)cc2)cc1 [TCMDC-136776] | 4.733
OC1CCCN(Cc2ccc(-c3cccc(-c4nc5ccc(F)cc5[nH]4)c3)cc2)C1 (stereo not drawn) [TCMDC-133815] | -14.67
O=C(Nc1cccc(C(F)(F)F)c1)c1cccc(S(=O)(=O)NC2CCCN(CC3CCCCC3)C2)c1 (stereo not shown) [TCMDC-132769] | -38.48
O=S(=O)(c1c(Cl)cc(Cl)cc1Cl)N1CCCCC(c2ccc(C(F)(F)F)cc2)=N1 [TCMDC-134541] | 71.02
Oc1ccc(CCCNc2nc(NCc3cccc4ccccc34)nc(N3CCNCC3)n2)cc1 [TCMDC-133394] | 8.629
Cc1ccc(S(=O)(=O)N2CCCN(C(=O)c3cc(-c4ccccc4)n[nH]3)CC2)cc1 [TCMDC-125243] | 32.96
O=C(/C=C/c1cc(C(F)(F)F)ccc1F)NCCCCCN1CCC(c2c[nH]c3ccccc23)CC1 [TCMDC-140010] | -22
CC(C)(C)CNc1noc(-c2sccc2Br)n1 [TCMDC-134187] | -20.57
Fc1ccc2[nH]c(-c3cccc(-c4ccc(CNCC5CCCO5)cc4)c3)nc2c1.O=C(O)C(F)(F)F (stereo not shown) [TCMDC-133105] | -0.6383
COc1ccc(Oc2cnc(N)nc2N)c(C(C)C)c1 [TCMDC-132471] | -12.02
Cc1[nH]c2ccccc2c1C(=O)C(C)Sc1nnc(-c2ccccc2F)o1 (stereo not shown) [TCMDC-125312] | 68.46
Clc1ccc2c(NCCc3ccccn3)ccnc2c1 [TCMDC-123461] | 8.42
NC(=O)c1ccsc1NC(=O)CNC(c1ccccc1)c1ccccc1 [TCMDC-125458] | 2.042
Cc1cccc2nc(-c3ccc(-c4ccc(CN5CCN(c6ccncc6)CC5)cc4)s3)[nH]c12.O=C(O)C(F)(F)F [TCMDC-132912] | 36.62
O=C(NCc1ccccc1)NC(CCCN1CCC(Oc2cccc(Cl)c2)CC1)c1ccc(Cl)c(Cl)c1 (stereo not drawn) [TCMDC-141903] | -17.97
Cc1ccc(-n2nc3ccc(NC(=O)c4ccc([N+](=O)[O-])o4)cc3n2)cc1C [TCMDC-123655] | 20.82
Cc1ccc(NC(=O)c2ccc3ncccc3c2)cc1OC1CCN(Cc2ccc(F)cc2)C1 (stereo not shown) [TCMDC-133759] | -2.086
O=C(NC1CCN(CCc2c[nH]c3ccc(F)cc23)CC1)c1ncc(-c2ccccc2)[nH]1 [TCMDC-131972] | 5.191

From publication PMC4552634, “A New Set of Chemical Starting Points with Plasmodium falciparum Transmission-Blocking Potential for Antimalarial Drug Discovery” (PLoS ONE, 2015)
